Experimental findings from PubChem BioAssay (NCATS) are described below.

Molecules are shown by their SMILES. Records with an inconclusive call do not appear. Values without a mark were called inactive. The source made the active and inactive calls. The call rests on the fitted dose curve; in most records, active means well fitted curve in the direction sought with a large enough effect; inconclusive means small, poorly fitted or top-dose-only effect, or another doubt; inactive means no such curve, though single readings can be large or run the other way. Where a SMILES comes first, the peptide text is derived from it. Bridges are numbered along the chain shown (N, C = ends). [ ]: non-standard residue; d: D form. hArg = N=C(N)NCCCC[C@H](N)C(=O)O; Mpa = O=C(O)CCS
On the % scale 0 is the no-effect control and ±100 the full control effect; potency means the concentration at half of the fitted maximal effect.

A short description of the assay: qHTS Assay for Identifying Gametocytocidal Compounds (AID 743244).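 On max response: actives lower the fluorescent signal which means gametocytes are killed.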 Conditions: P. falciparum 3D7 stage III-V gametocytes, alamarBlue, 72 h; max response: active compounds read low. An excerpt:
Malaria cases and deaths have dropped 50% in 29 countries since 2000 due to the combined effects of long-lasting insecticidal bednets, indoor residual spraying, and artemisinin-based combination therapies (ACTs). This success has raised hopes for malaria eradication and consequently stimulated interest in developing new reagents that block gametocyte transmission such as novel and safe gametocytocidal drugs. However, previous drug development efforts have focused primarily on the asexual parasites that cause symptoms, but not malaria transmission. Consequently, patients can remain infectious for weeks after the clearance of asexual parasites and clinical symptoms. To be transmitted from person to person via a mosquito, the parasites must switch from asexual to sexual development and produce male and female gametocytes. Malaria gametocytes consist of five stages (I, II, III, IV and V). The late stage gametocytes (III, IV and V) are difficult to be cultured in vitro and the long lifespan of mature gametocytes allows them being transmitted from host to mosquitoes unless they are completely eliminated by gametocytocidal agents. To identify gametocytocidal compounds which are capable of killing late stage P. falciparum gametocytes, a high throughput gametocyte viability assay was employed. This assay uses oxidoreduction indicator, alamarBlue, as a general measure of metabolic activity of gametocytes. Within live cells, the nonfluorescent resazurin is reduced to resorufin, a bright red fluorescence dye. Fluorescence decreases upon treatment of gametocytocidal compounds. P. falciparum gametocyte (3D7 strain) was used in this study.
The 1536-well gametocycidal viability assay was based on the previous method of Tanaka et al. Stage III-V gametocytes were tested against three compound libraries, including 4265 compounds from NCGC pharmaceutical collection, 400 from Malaria Box library, and 550 from an internal collection of kinase inhibitors. Briefly, 2.5 ul/well incomplete medium was dispensed into each well of 1,536-well plates using the Multidrop Combi followed by 23 nl compound transferring using the NX-TR Pintool (WAKO Scientific Solutions, San Diego, CA). Then, 2.5 ul/well of gametocytes was dispensed with a seeding density of 20,000 cells/well using the Multidrop Combi. The assay plates were incubated for 72 h at 37C with 5% CO2. After addition of 5 ul/well of 2X AlamarBlue dye (Life Technologies, cat. no. DAL1100), the plates were incubated for 24 h at 37C with 5% CO2 and then were read in a fluorescence detection mode (Ex = 525 nm, Em = 598 nm) on a ViewLux plate reader (PerkinElmer).
As for `NC(=O)[C@@H]1CSSCCC(=O)N[C@@H](CCCCN=C(N)N)C(=O)NCC(=O)N[C@@H](CC(=O)O)C(=O)N[C@@H](Cc2c[nH]c3ccccc23)C(=O)N2CCC[C@H]2C(=O)N1` ([Mpa][hArg]GDWPC-NH2; disulfide 1-7), the max response was 6.22%. The same measure, in the same setting: in the case of `CCCOC(=O)c1ccc(N)cc1` it was -6.49%.

For the molecule `O=C(NCN1CCOCC1)c1cnccn1`, the max response was -4.94%. Regarding `Nc1c2c(nc3c1CCC3)CCCC2`, the Potency is 11.2 µM (active). Turning to `O=c1[nH]c(=O)c2ccccc2o1`, the max response is -4.26%. Same read-out and setting: next, `CCCCCCCCCCCCCCCCCCO`: 4.31%; `CCN[C@H]1CN(CCCOC)S(=O)(=O)c2sc(S(N)(=O)=O)cc21`: 21.3%; `O[C@@H]1CO[C@H]2[C@@H]1OC[C@@H]2O`: -6.28%. On the same count and under the same terms, in the case of `CC(C)=CCC/C(C)=C/CO` it was 19.8%. On the same count and under the same terms, next, `COC(=O)N/N=C/c1c[n+]([O-])c2ccccc2[n+]1[O-]`: 5.03%. For the molecule `CC1(C)S[C@@H]2[C@H](NC(=O)C(C(=O)O)c3ccccc3)C(=O)N2[C@H]1C(=O)O` (stereo not given in full), the max response is -0.734%. Still for that read-out and setting: next, `NS(=O)(=O)c1ccc(C(=O)O)cc1`: 4.63%; `CCCCCCCC(=O)OCC(COC(=O)CCCCCCC)OC(=O)CCCCCCC`: 1.43%. The same measure, in the same setting: next, `Cn1cc(C(=O)[C@@H]2CCc3nc[nH]c3C2)c2ccccc21`: -8.94%; `COC(=O)c1ccccc1C(=O)c1ccc(OCCN2CCCCC2)cc1`: -9.15%.

Regarding `O=C(NCCCN1CCOCC1)c1ccc(Cl)cc1`, the max response was -7.89%. For the molecule `CCN(CC)CCc1nc(-c2ccccc2)no1`, the max response was 1.91%.

On to `Cc1c(I)c(=O)n(-c2ccccc2)n1C`, for which the max response was 4.77%. Still for that read-out and setting: in the case of `NC(=O)N[C@@H](CCC(=O)O)C(=O)O` it was -4.71%; in that of `FC(F)(F)C(Cl)Br` (stereo not given), -11.3%; in that of `CN1C(C)(C)CCCC1(C)C`, -1.65%. Same read-out and setting: next, `O=C(O)CCCc1ccccc1`: 13.9%; `CC(=O)NCc1c(I)c(NC(C)=O)c(I)c(C(=O)O)c1I`: 12.1%; `Cc1cc(OI)c(C(C)C)cc1-c1cc(C(C)C)c(OI)cc1C`: 3.81%. Same read-out and setting: next, `COc1ccc(-c2cc(=O)c3c(O)cc(O[C@@H]4O[C@H](CO[C@@H]5O[C@@H](C)[C@H](O)[C@@H](O)[C@H]5O)[C@@H](O)[C@H](O)[C@H]4O)cc3o2)cc1O`: -2.29%; `CC(=O)N1C[C@H](O)C[C@H]1C(=O)O`: 11.8%; `O=C(O)c1ccc[n+]([O-])c1`: -6.63%.

On to `CCN(CC)C(=O)c1cccc(C)c1`, for which the max response was 18.7%. Same read-out and setting: next, `OC[C@@H](O)[C@@H](O)[C@H](O)[C@H](O)CO`: 5.56%. `Nc1ccc(C(=O)Oc2ccccc2)c(O)c1`: the max response was -7.01%. On to `NC(N)=NCCN1CCCCCCC1`, for which the max response was 21%. Still for that read-out and setting: in the case of `O=C1c2ccccc2C(=O)C1c1ccc(Br)cc1` it was -7.34%; in that of `O=C(O)COC(=O)Cc1ccccc1Nc1c(Cl)cccc1Cl`, 5.55%; in that of `Cc1ccc(S(=O)(=O)NC(=O)NC2CCCCC2)cc1`, 0.0407%. In the case of `Cc1ccc2c(c1)c1c3n2CCNC3CCC1` (stereo not given), the max response was 5.73%. For the molecule `OCC(O)CS` (stereo not given), the max response was 0.0928%. As to `NS(=O)(=O)c1cc(-c2nn[nH]n2)c(NCc2cccs2)cc1Cl`, the max response is 54.3%. Same read-out and setting: in the case of `Cc1cc(=O)[nH]c(=S)[nH]1` it was 4.75%; in that of `O=C(/C=C/c1ccccc1)OCc1ccccc1`, 18.6%; in that of `Cc1onc(-c2ccccc2)c1-c1ccc(S(N)(=O)=O)cc1`, 7.78%.
